Assay results taken from PubChem BioAssay (NCI).
“And” between values parts separate entries of the source, which are not always exact repeats. Identical values can stand only once. About 79,000 compounds went through this panel and 15% of them were active in at least one assay; those are over-represented in the sample as a whole. Cut-off read from the data, not from the text of the source: active = growth inhibition above about 70%; inactive = the rest.

Legend:
[1] = NCI Yeast Anticancer Drug Screen. Data for the rad50 strain (AID 155);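 note: 0% = growth of vehicle-only cultures of the same strain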; settings: S. cerevisiae rad50 strain growth inhibition, stronger effect = higher value; at 50.0 µM unless noted
Method in brief: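 Relative growth inhibition (compound vs vehicle) was measured in yeast with a defined repair-gene alteration.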

[2] = NCI Yeast Anticancer Drug Screen. Data for the mec2-1 strain (AID 157); settings: S. cerevisiae mec2-1 strain, stronger effect = higher value; at 50.0 µM unless noted
Method in brief: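 mec2-1 yeast strain, carrying an alteration in DNA damage repair or cell cycle control, was exposed to compounds; growth inhibition was measured relative to vehicle-treated controls.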

[3] = NCI Yeast Anticancer Drug Screen. Data for the sgs1 mgt1 strain (AID 161);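 note: 0% = growth of cultures given vehicle only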; settings: S. cerevisiae sgs1 mgt1 strain, stronger effect = higher value; at 50.0 µM unless noted
Method in brief: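 Compounds are added to genetically altered yeast, and growth is compared with cultures given vehicle alone to give percent inhibition.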

[4] = NCI Yeast Anticancer Drug Screen. Data for the cln2 rad14 strain (AID 165);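 note: 0% = growth equal to vehicle treated cultures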; settings: S. cerevisiae cln2 rad14 strain, stronger effect = higher value; at 50.0 µM unless noted
Method in brief: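 Yeast carrying cln2 and rad14 alterations (cell cycle control and DNA damage repair) were exposed to compounds. Growth inhibition was measured against vehicle-treated controls.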

[5] = NCI Yeast Anticancer Drug Screen. Data for the bub3 strain (AID 167); settings: S. cerevisiae bub3 mutant strain, stronger effect = higher value; at 50.0 µM unless noted
Method in brief: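 Screening used yeast with an engineered genetic alteration affecting cell cycle control. Compound-exposed cultures were compared with vehicle cultures, and reduced growth was taken as inhibition.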

[6] = NCI Yeast Anticancer Drug Screen. Data for the mlh1 rad18 strain (AID 175); settings: S. cerevisiae mlh1 rad18 strain growth inhibition, stronger effect = higher value; at 50.0 µM unless noted
Method in brief: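 Growth inhibition of the yeast strain was measured after compound exposure and expressed relative to vehicle-treated controls. The strain carries defined defects in DNA damage repair.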

Measured: growth inhibition

CC[N+]1(CC)CC[N+]2(CC1)CC[N+]1(CC[N+](CC)(CC)CC1)CC2
inactive: [1] -16.9% | [2] -3.4% | [3] 12.1% | [4] -26.6% | [5] 1.7% | [6] 2.7%

CC1=C(C)C(C#N)(C(=O)CBr)C(=N)O1 (centres undefined)
inactive: [1] 37.4% | [2] 28.1% | [3] 44% | [4] 0% | [5] 33.1% | [6] 68.2%

C[n+]1cccc(C#N)c1
inactive: [1] 6.55% and 5.2% | [2] 4.6% and -7.45% | [3] -0.95% and 0.4% | [4] -14.8% and -21.6% | [5] 2.3% and -6.65% | [6] -0.5% and 10.1%

CCOC(=O)C12CCCC1(O)N(NC(=O)OC)C(C)=C2C(=O)OC (centres undefined)
inactive: [1] -6.6% | [2] -7.65% | [3] 2.05% | [4] -63.4% | [5] -5.6% | [6] -6.5%

OCCNc1cccc2ccccc12
inactive: [1] 31.6% | [2] -4.15% | [3] 35.2% | [4] 18.9% | [5] 8.8% | [6] 37.4%

Cc1cc(=O)[nH]c(NN2C(Cl)C(=O)C2c2ccccc2O)n1 (centres undefined)
inactive: [1] 16.4% | [2] -31.5% | [3] 13.3% | [4] 2.95% | [5] -9.3% | [6] -13.8%

CCc1cccc(CC)c1N1C(=O)CC(Sc2ccccc2N)C1=O (centres undefined)
inactive: [1] -18.1% | [2] -16.3% | [3] -14.8% | [4] -0.85% | [5] -9.5% | [6] -25.8%

O=C(c1ccccc1)C1(c2ccccc2)OC1(C(=O)c1ccccc1)c1ccccc1 (centres undefined)
inactive: [1] 15.4% | [2] -4.75% | [3] 7.5% | [4] -7.65% | [5] -3.3% | [6] 4.2%

COC1OC(CI)C(O)C(O)C1O (centres undefined)
inactive: [1] -6.05% | [2] 2.4% | [3] -4.45% | [4] -24.2% | [5] 37.8% | [6] -16.7%

CCOC(=N)C1(O)CCCCC1
inactive: [1] -9.05% | [2] -6.75% | [3] -13.4% | [4] -5.1% | [5] -3.8% | [6] 23.6%

CCOC(=O)c1[nH]c(C)c(C#N)c1C
inactive: [1] -34.4% | [2] -26.6% | [3] -12.7% | [4] -34.6% | [5] -20.8% | [6] -19.1%

COc1ccc(C(c2cc3c(cc2O)OCO3)N2CCN(C(c3ccc(OC)c(OC)c3)c3cc4c(cc3O)OCO4)CC2)cc1OC (centres undefined)
inactive: [1] -3% | [2] 1.05% | [3] 1.6% | [4] 17.4% | [5] 2.2% | [6] -17.1%

COc1cc2c(cc1OC)C1C(C)c3ccc(OC)c(OC)c3CN1CC2 (centres undefined)
inactive: [1] 0.65% | [2] -43% | [3] -3.25% | [4] -0.95% | [5] -29.6% | [6] -8.6%

N#CC(C(=S)Nc1ccccc1)=C1Nc2ccccc2N1
inactive: [1] 7.2% | [2] -36.2% | [3] -18.1% | [4] -2.65% | [5] -20.1% | [6] -22.8%

O=C(C1=CCCCC1)c1ccc(-c2ccccc2)cc1
inactive: [1] -4.25% | [2] 11.2% | [3] 2.25% | [4] -14.6% | [5] -6.15% | [6] 4.65%

COc1ccc(-c2nc(Sc3c([N+](=O)[O-])ncn3C)n[nH]2)cc1
inactive: [1] -1.25% | [2] 5.75% | [3] 3.7% | [4] 25.7% | [5] 12.5% | [6] -6.6%

CNCCc1cn(C2OC(CO)C(O)C(O)C2O)cn1 (centres undefined)
inactive: [1] -7.15% | [2] -17.6% | [3] -22.3% | [4] -40.9% | [5] -28.4% | [6] -13.3%

COc1cccc(N2C(=O)C3c4[nH]c5ccccc5c4C4c5ccccc5CCC4C3C2=O)c1 (centres undefined)
inactive: [1] -0.1% | [2] 4.4% | [3] 5.05% | [4] 2.95% | [5] -0.6% | [6] 20.9%

COC(=O)CC(C)N(c1ccc(Cl)c(Cl)c1)S(=O)(=O)c1ccc(C)cc1 (centres undefined)
inactive: [1] 37.9% | [2] -0.15% | [3] 4.1% | [4] -19.1% | [5] -6.05% | [6] 11.1%
